These results are taken from PubChem BioAssay AID777 (Sanford-Burnham Center for Chemical Genomics, 2007).

Molecules are shown by their SMILES. The whole screen tested about 96,000 compounds, of which about 19,000 (20%) were called active.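 How the source made its calls: active means blocking of liver enzyme CYP2C9 beyond about 50% at 5 µM (limit read from the data); inactive means the rest.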 A selection follows.

The inhibition is the relative decrease from the control value, in per cent.

The target in this test is Cytochrome P450 2C9 (Homo sapiens) (UniProt P11712). Kind of test: blockers of cytochrome P450 2C9 activity – biochemical, luminescence, ADME assay, primary screen (AID 777). The note with it: CYP2C9 Supersomes, luciferin-H conversion, at 5 µM, hits give high values.
Sequence of Cytochrome P450 2C9 (Homo sapiens) (P11712 whole entry, looked up): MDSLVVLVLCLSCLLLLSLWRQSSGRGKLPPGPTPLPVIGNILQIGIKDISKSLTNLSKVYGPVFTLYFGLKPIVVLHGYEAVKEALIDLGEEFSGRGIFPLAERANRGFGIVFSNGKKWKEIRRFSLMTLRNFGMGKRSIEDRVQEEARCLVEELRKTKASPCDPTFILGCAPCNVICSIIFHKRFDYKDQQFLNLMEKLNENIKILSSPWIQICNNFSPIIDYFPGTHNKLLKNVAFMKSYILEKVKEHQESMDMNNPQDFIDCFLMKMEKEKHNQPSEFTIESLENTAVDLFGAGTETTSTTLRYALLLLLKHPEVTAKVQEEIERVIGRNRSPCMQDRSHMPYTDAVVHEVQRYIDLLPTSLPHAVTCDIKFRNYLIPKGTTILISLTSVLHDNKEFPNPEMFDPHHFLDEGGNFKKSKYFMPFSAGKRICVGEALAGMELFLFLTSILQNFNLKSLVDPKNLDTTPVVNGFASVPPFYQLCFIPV
In the case of `COc1ccc(S(=O)(=O)N2CCC(C(=O)N3CCOCC3)CC2)cc1OC`, the inhibition was 43.3% (inactive). Turning to `COc1ccc(OCC(=O)N2CCN(C(=O)COc3ccccc3)CC2)cc1`, the inhibition is -2.8% (inactive). For `CCc1cccc2c(C=C(C#N)C#N)cn(CC(=O)N3CCCCC3)c12`, the inhibition was 0% (inactive).

Turning to `Cc1cccc(NC(=S)N2CCC(c3nc4ccccc4s3)CC2)c1`, the inhibition was -16.4% (inactive).

For the molecule `Cc1ccc(S(=O)(=O)N(CC(=O)NCCSC2CCCCC2)c2ccccc2F)cc1`, the inhibition is -9.7% (inactive). In the case of `CCCOc1ccccc1C1CC(=O)Nc2cc3c(cc21)OCO3` (stereo unspecified), the inhibition is 94.4% (active).

Turning to `CCOc1cc(CNCCN(C)C)c(Cl)cc1OCC(=O)NCCc1ccccc1`, the inhibition is 22.3% (inactive). The result for `Cc1cc(C)nc(N2C(=O)CC(Cc3ccccc3)C2=O)n1` (stereo unspecified) reads -14% (inactive); that for `O=C(Nc1ncc2c(n1)-c1ccccc1OC2)c1ccc(Cl)cc1`, 25.3% (inactive); that for `COc1cccc(/C=N/NC(=O)c2cccc([N+](=O)[O-])c2)c1OS(=O)(=O)c1ccc(C)cc1`, 1.8% (inactive). `O=C1C2C3C=CC(C4CC34)C2C(=O)N1/N=C/c1ccc(-c2ccccc2[N+](=O)[O-])o1` (stereo unspecified): the inhibition is 36.8% (inactive). For `COc1ccc(CC(=O)Nc2ccc(-c3nnc(-c4ccccc4)o3)cc2)cc1` the value was 19% (inactive); for `CCOc1ccc(-c2cn(S(=O)(=O)c3cccc4nsnc34)nc2N)cc1`, 62.6% (active); for `O=C(Nc1cccc2ccccc12)N1CCN(Cc2ccc3c(c2)OCO3)CC1`, 38.9% (inactive). With `c1ccc(-c2oc3ncnc(N4CCOCC4)c3c2-c2ccccc2)cc1`, the inhibition was 18.1% (inactive). With `COc1cc(C2C(C(=O)c3sc(C)nc3C)=C(O)C(=O)N2CCN(C)C)cc(OC)c1OC` (stereo unspecified), the inhibition is 79% (active). On to `O=S(=O)(Nc1ccccn1)c1ccc(Oc2ccccc2)cc1`, for which the inhibition is 81.4% (active). Consider `O=C(CSC1=NCCS1)Nc1nc(-c2ccccc2)cs1`, for which the inhibition was 60.8% (active). The result for `Cc1ccc(S(=O)(=O)N2CCCC2CO)cc1` (stereo unspecified) reads -37% (inactive); that for `COc1ccc(/C=N/Nc2nc3ccccc3o2)cc1OC`, -48.5% (inactive).

Turning to `CCCc1nc2ccccc2c(=O)n1NC(=O)c1c(O)c2ccccc2[nH]c1=O`, the inhibition was 60.6% (active). `O=C(CC1Oc2ccccc2NC1=O)NCCCN1CCN(Cc2ccccc2)CC1` (stereo unspecified): the inhibition is -28.8% (inactive). For `Nc1ccccc1SCc1cc([N+](=O)[O-])cc2c1OCOC2` the value was 53.9% (active); for `COc1ccc(-n2nnnc2SCc2nc(N)nc(N3CCOCC3)n2)cc1`, 35.6% (inactive). For `O=[N+]([O-])c1ccccc1OCCCCN1CCCCC1` the value was -4% (inactive); for `Cc1ccc(C(C(=O)NC2CCCC2)N(Cc2ccco2)C(=O)CCC(=O)Nc2ccccn2)cc1` (stereo unspecified), 28.7% (inactive); for `CCOC(=O)CSc1nc2sc3c(c2c(=O)[nH]1)CC(C)(C)OC3`, 15.3% (inactive). As for `O=C(NCc1ccco1)C1CCCN(S(=O)(=O)c2cnc[nH]2)C1` (stereo unspecified), the inhibition was 27.3% (inactive). For `CCN(CC)C(=O)CSc1nnc(C2CCCCC2)o1`, the inhibition is 5.7% (inactive).

Consider `COc1cccc(N(CC(=O)NCCSc2ccccn2)S(C)(=O)=O)c1`, for which the inhibition was 38.4% (inactive).

With `CCn1c(=N)c(S(=O)(=O)c2ccc(F)cc2)cc2c(=O)n3ccccc3nc21`, the inhibition was -0.6% (inactive). For `CC(=O)Nc1ccc(S(=O)(=O)N2CCC(N(C)CCC(C)C)CC2)cc1` the value was 19.4% (inactive); for `c1ccc(-c2ccnc3nc(-n4cccc4)nn23)cc1`, 6.8% (inactive); for `Cc1ccc(Oc2ccc(N)cc2)cc1`, 29.2% (inactive). `CCN(CC(=O)NC(C)C)C(=O)CCNC(=O)c1ccc(Cl)cc1`: the inhibition is 6.3% (inactive).

As to `Cc1cccc(NC(=O)CSC(N)=O)c1C`, the inhibition is 7.1% (inactive). For `CC(C)c1nc2oc3c(N4CCN(C)CC4)ncnc3c2c2c1CCC2`, the inhibition was 24% (inactive). As for `COc1cccc2c1OCC1COc3c(c(=O)n(C)c(=O)n3C)C21` (stereo unspecified), the inhibition was -6% (inactive). As to `COc1cc(NS(=O)(=O)c2ccc(N/C=C(\C=O)c3nc4cc(Cl)ccc4o3)cc2)nc(OC)n1`, the inhibition was 39.2% (inactive). Turning to `CC(C)CCNC(=O)Cn1c(=O)oc2cc(S(=O)(=O)N3CC(C)CC(C)C3)ccc21` (stereo unspecified), the inhibition is 51.3% (active). For `COc1ccc(-n2c(SCC(=O)Nc3sc4c(c3C#N)CCCC4)nnc2-c2ccc(O)cc2)cc1`, the inhibition is 33.9% (inactive). Consider `c1ccc2[nH]c(-c3nc4ccccc4[nH]3)nc2c1`, for which the inhibition was 16.1% (inactive). As for `CS(=O)(=O)N1CCN(c2cccc(Cl)n2)CC1`, the inhibition was 19.9% (inactive). As to `Nc1c(-c2ccc(F)cc2)cnn1C1CCS(=O)(=O)C1` (stereo unspecified), the inhibition was -14.9% (inactive). As for `CC(=O)Nc1ccc(N2C(=O)C3C4CC(=O)C(c5ccccc54)C3C2=O)cc1` (stereo unspecified), the inhibition is -8.5% (inactive). For `CCOc1ccc(N=Cc2c(O)n(-c3cccc(C)n3)c(=O)c3ccccc23)cc1`, the inhibition is 18% (inactive). As to `O=C(CN(CC1CCCO1)C(=O)CNS(=O)(=O)c1ccccc1)NCc1ccccc1` (stereo unspecified), the inhibition is 2.4% (inactive).

`Cc1noc(C)c1C(=O)N(CC(=O)NC1CCCC1)Cc1ccccc1F`: the inhibition is 26.2% (inactive). Turning to `CCC(=O)NNc1cc(=O)c2c(=O)n(C)c(=O)n(C)c2[nH]1`, the inhibition was 4% (inactive). Regarding `Cc1ccc(NC(=O)Nc2ccc3oc(C)nc3c2)cc1`, the inhibition is 8.7% (inactive). With `Cc1noc(C)c1COC(=O)c1cc2ccccc2cc1O`, the inhibition is 91.6% (active). As for `CCC(c1nnnn1Cc1ccco1)N(CCc1ccccc1)Cc1cc2ccc(OC)cc2[nH]c1=O` (stereo unspecified), the inhibition was 91.9% (active). Regarding `CC(C)COC(=O)c1ccc(NC(=O)C2C3C=CC(C3)C2C(=O)O)cc1` (stereo unspecified), the inhibition is 29.9% (inactive).

As for `CCN(CC)CCn1c(=S)[nH]c2ncccc2c1=O`, the inhibition is 16.3% (inactive). The result for `N/C(=N\c1nc2ccccc2o1)NC(=O)C(Cc1ccccc1)N1C(=O)c2ccccc2C1=O` (stereo unspecified) reads 89.2% (active); that for `COc1ccc(CCn2c(=N)c(C(=O)NCc3ccco3)cc3c(=O)n4cccc(C)c4nc32)cc1`, 14.3% (inactive). For `CCOc1ccccc1-n1c(SCC(=O)N2CCCC2)nnc1-c1ccoc1C` the value was 8.8% (inactive).

For the molecule `Cc1noc(NS(=O)(=O)c2ccc(N3CC(O)=C(c4ccccc4)C3=N)cc2)c1C`, the inhibition was 3.3% (inactive). Regarding `COc1ccccc1NC(=O)[C@H](COCc1ccccc1)NC(=O)OC(C)(C)C`, the inhibition was 51.7% (active). As to `O=C(CCN1C(=O)C2C3C=CC(C3)C2C1=O)Nc1ccccc1F` (stereo unspecified), the inhibition is -2.2% (inactive). Consider `Cc1ccc(-c2noc(CSc3nnnn3-c3ccccc3)n2)cc1`, for which the inhibition was 85.5% (active). Turning to `O=C(NCC1CCCO1)/C(=C\c1ccco1)NC(=O)c1ccccc1` (stereo unspecified), the inhibition is -18.8% (inactive). Take `O=C1c2ccccc2C(=O)N1CCCc1nc(-c2ccccc2)no1`: the inhibition is 24.2% (inactive).

Regarding `COC(=O)c1[nH]c2ccc(Br)cc2c1NC(=O)Oc1ccccc1`, the inhibition was 4.5% (inactive).

Turning to `COc1ccc(C(=O)Nc2nc(-c3ccc(OC)cc3)c(-c3ccc([N+](=O)[O-])cc3)s2)cc1`, the inhibition is 19.7% (inactive).

As for `O=C(NCCc1ccco1)c1nn(Cc2ccccc2)c(=O)c2ccccc12`, the inhibition was 7.4% (inactive). For `COc1ccccc1-n1cnc2cc(NS(=O)(=O)c3ccccc3)ccc21` the value was 82.5% (active).

In the case of `COc1cccc(NC(=O)C2CCCN2C(=O)OCc2ccccc2)c1` (stereo unspecified), the inhibition was 15.8% (inactive). The result for `COc1cccc(CNc2nc3nc4c(c(=O)n3[nH]2)CCC4)c1` reads 15.1% (inactive); that for `CCCCNc1nc2c(c(=O)[nH]c(=O)n2C)n1CCOc1ccccc1`, 23.9% (inactive); that for `CCOC(=O)c1nn(-c2cccc(C)c2)cc1C(=O)c1ccccc1`, 33.5% (inactive). With `CC1(C)Oc2ccc3ccc(=O)oc3c2/C(=C/NCCO)C1=O`, the inhibition is 4.1% (inactive).

With `CCOC(=O)C1=C(C)NC(=O)N(C(C)=O)C1c1ccc(Cl)cc1` (stereo unspecified), the inhibition was 74.3% (active).

Take `COc1ccc(NC(=O)C2CCCN(S(=O)(=O)c3cccc4cccnc34)C2)cc1` (stereo unspecified): the inhibition was -49.2% (inactive). `O=C(Cn1cnc2c(nnn2-c2ccccc2)c1=O)N1CCC(Cc2ccccc2)CC1`: the inhibition was -30.4% (inactive). As for `COC(=O)Nc1ncc(CN2CCCCC2)s1`, the inhibition was 3.8% (inactive). For `CSCCC(NC(N)=O)C(=O)N(C)CC(=O)Nc1ccc(C)cc1` (stereo unspecified) the value was -21.5% (inactive); for `O=C(NCCCCCCNC(=O)NCc1ccco1)NCc1ccco1`, -11.1% (inactive); for `CNC(=O)CN1C(=O)c2ccccc2S1(=O)=O`, -5.9% (inactive). For `N#Cc1c(N)nc2c3c(sc(=N)c2c1N)NC(=O)CC3c1ccccc1Cl` (stereo unspecified), the inhibition is 8.6% (inactive). With `CCCCCCC(=O)Nc1nc(C)c(-c2csc(Nc3cc(Cl)ccc3OC)n2)s1`, the inhibition is 14.8% (inactive). In the case of `COC(=O)/C=C/C(=O)NCc1ccco1`, the inhibition was 1.2% (inactive). For `O=C(Nc1ccccc1)Nc1ccccc1C(=O)NCc1ccco1` the value was 88.1% (active); for `CS(=O)(=O)c1ccc2nc(NC(=O)C3CCCCC3)sc2c1`, 7.3% (inactive); for `O=C(c1ccco1)N1CCN(CC(=O)N(C2CCCCC2)C2CCS(=O)(=O)C2)CC1` (stereo unspecified), -18.6% (inactive). In the case of `Cn1c(=O)n(C)c(=O)n(CC(=O)N2CCCCC2)c1=O`, the inhibition is -13.7% (inactive).

With `O=C(Nc1ncccn1)c1cccs1`, the inhibition is -3.3% (inactive). As to `CC(Nc1nc(N2CCCC2)nc2ccccc12)c1ccccc1` (stereo unspecified), the inhibition is 11.6% (inactive). The result for `CN(CCc1ccccn1)S(=O)(=O)c1ccc2c3c(cccc13)C(=O)N2` reads 70.5% (active); that for `OC(COc1ccccc1)Cn1cc(Br)cn1` (stereo unspecified), 18.3% (inactive). The result for `CCOc1ccc(Cn2nnc(C(=O)NCc3ccccc3)c2N)cc1` reads -2.2% (inactive).

For the molecule `O=c1cc(Cn2nnc(-c3ccc(Cl)cc3)n2)nc2sccn12`, the inhibition is 63.5% (active).

Consider `COc1cccc(-c2nnc(N(C)C(=O)c3ccno3)s2)c1`, for which the inhibition is 2.4% (inactive). For `Cc1ccc(OCCCC(=O)N2CCOCC2)c(C)c1`, the inhibition was 4% (inactive). Regarding `COC(=O)c1ccc(CSc2nncn2C)cc1`, the inhibition is 21.6% (inactive). The result for `COc1ccc(C)cc1NC(=O)CSc1nc(SC)ns1` reads -3.2% (inactive); that for `COC(=O)c1ccc2c(=O)n(CC3CCCO3)c(=S)[nH]c2c1` (stereo unspecified), 6.5% (inactive); that for `Cc1cc(C)nc(NC(=O)C(C)N2C(=O)c3ccccc3C2=O)n1` (stereo unspecified), -15.6% (inactive). On to `Cc1ccc(-c2nc(CS(=O)CC(=O)NC3CCCC3)c(C)o2)cc1` (stereo unspecified), for which the inhibition was 53% (active). For `COc1ccccc1NC(=O)CSc1nnc(-c2ccoc2C)n1CCc1ccccc1` the value was 43.7% (inactive); for `CCOC(=O)c1c(NC(=S)Nc2ccccc2)sc2c1CCN(C)C2`, 24.5% (inactive).
